Several values for one entry are separate records, joined by “and”; a condition that tells them apart may be missing. Identical values can stand only once. Inconclusive results are not listed. Activity calls are given as the source filed them. Unless noted, calls follow the shape of the dose curve; as a rule, active = well fitted curve in the direction sought with a large enough effect; inconclusive = small, poorly fitted or top-dose-only effect, or another doubt; inactive = no such curve, though single readings can be large; an effect the other way counts as inactive or inconclusive.
Tests used:
Es-2 = assay: Primary qHTS to identify gynecologic anti-cancer compounds using libraries of approved drugs and bioactive compounds (AID 1345084); details: Gynecologic cancer cell panel viability, ATPlite luminescence, 48 h; series mostly up to 57.5 µM; also: nearly all actives have a fitted effect of over 55% in size; also: potency is read from the fitted curve at half-maximal effect
Procedure, shortened: (§1)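 Cells, 1,000 per well, plated 16 h, then exposed 48 h at 37 C to compounds. Viability by ATPlite luminescence after 15 min at room temperature.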

HeLa = assay: as above; details: Gynecologic cancer cell panel viability, ATPlite luminescence, 48 h; series mostly up to 57.5 µM
Procedure, shortened: as §1

Hek293T = assay: as above; details: Gynecologic cancer cell panel viability, ATPlite luminescence, 48 h, control line for the selectivity index; series mostly up to 57.5 µM
Procedure, shortened: as §1

JEG-3 = assay: as above; details: Gynecologic cancer cell panel viability, ATPlite luminescence, 48 h; series mostly up to 57.5 µM
Procedure, shortened: as §1

OV90 = assay: as above; details: Gynecologic cancer cell panel viability, ATPlite luminescence, 48 h; series mostly up to 57.5 µM
Procedure, shortened: as §1

PA-1 = assay: as above; details: Gynecologic cancer cell panel viability, ATPlite luminescence, 48 h; series mostly up to 57.5 µM
Procedure, shortened: as §1

Tov-21-G = assay: as above; details: Gynecologic cancer cell panel viability, ATPlite luminescence, 48 h; series mostly up to 57.5 µM
Procedure, shortened: as §1

Tov112D = assay: as above; details: Gynecologic cancer cell panel viability, ATPlite luminescence, 48 h; series mostly up to 57.5 µM
Procedure, shortened: as §1

[1] = Drug repurposing screens with cells derived from glioblastoma tumor samples (AID 1345199); details: GBM patient neurospheres viability, ATP luminescence, 48 h; also: nearly all actives have a fitted effect of over 40% in size; also: potency is read from the fitted curve at half-maximal effect; as to activity, negative = cell killing: % is scaled to controls: 0 for no effect and ±100 for the full control effect
Procedure, shortened: (§2)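 Primary testing used CD133+ neurospheres from four GBM patients, seven concentrations, 48 h exposure and ATP-based viability; confirmation added three slower-growing patient lines.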

SKOV3 = assay: Primary qHTS to identify gynecologic anti-cancer compounds using libraries of approved drugs and bioactive compounds (AID 1345084); details: Gynecologic cancer cell panel viability, ATPlite luminescence, 48 h; series mostly up to 57.5 µM; also: nearly all actives have a fitted effect of over 55% in size; also: potency is read from the fitted curve at half-maximal effect
Procedure, shortened: as §1

astro = assay: Drug repurposing screens with cells derived from glioblastoma tumor samples (AID 1345199); details: viability, ATP luminescence, 48 h; series mostly up to 45.9 µM; also: nearly all actives have a fitted effect of over 40% in size; also: potency is read from the fitted curve at half-maximal effect; as to activity, negative = cell killing: % is scaled to controls: 0 for no effect and ±100 for the full control effect
Procedure, shortened: as §2

[2] = biological target: Nuclear receptor subfamily 1 group I member 2 (Rattus norvegicus) (UniProt Q9R1A7); assay: qHTS assay for small molecule activators of the rat pregnane X receptor (rPXR) signaling pathway (AID 651751; call rule not given here; also: 0% is about no effect); details: rPXR reporter cells, luciferase (One-Glo), 24 h
[3] = qHTS assay for small molecule activators of the human pregnane X receptor (PXR) signaling pathway (AID 720659; call rule not given here; also: 0% is about no effect)
[4] = qHTS assay to identify inhibitors of the type 1 interferon - major histocompatibility complex class I in skeletal muscle: Counter screen cell viability and HiBit confirmation (AID 1347412); details: iHSKM muscle cells + IFN-b, HiBiT or CellTiter-Glo, 24 h; also: nearly all actives have a fitted effect of over 60% in size; also: potency is read from the fitted curve at half-maximal effect; as to activity change, negative = inhibition: % is scaled to controls: 0 for no effect and ±100 for the full control effect
Procedure, shortened: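 Human myoblast knock-in line, 4.0 ng/ml IFN-beta stimulation, 24 h compound treatment. Endpoints: HiBiT lytic luminescence (HLA-B level) and CellTiter Glo (ATP). Dosing 12 concentrations, 3-fold steps, 46 uM highest final.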

[5] = at 45.9 µM (top of the series), tumour line B
[6] = at 45.9 µM (top of the series), tumour line D
[7] = at 46.1 µM (top of the series), tumour line C
[8] = at 46 µM (top of the series), tumour line A
[9] = at 20 µM (top of the series), tumour line C
[10] = at 21.2 µM (top of the series), tumour line B
[11] = at 21.2 µM (top of the series), tumour line D
[12] = at 21.3 µM (top of the series), tumour line A

Nuclear receptor subfamily 1 group I member 2 (Rattus norvegicus), sequence (Q9R1A7 whole entry, looked up): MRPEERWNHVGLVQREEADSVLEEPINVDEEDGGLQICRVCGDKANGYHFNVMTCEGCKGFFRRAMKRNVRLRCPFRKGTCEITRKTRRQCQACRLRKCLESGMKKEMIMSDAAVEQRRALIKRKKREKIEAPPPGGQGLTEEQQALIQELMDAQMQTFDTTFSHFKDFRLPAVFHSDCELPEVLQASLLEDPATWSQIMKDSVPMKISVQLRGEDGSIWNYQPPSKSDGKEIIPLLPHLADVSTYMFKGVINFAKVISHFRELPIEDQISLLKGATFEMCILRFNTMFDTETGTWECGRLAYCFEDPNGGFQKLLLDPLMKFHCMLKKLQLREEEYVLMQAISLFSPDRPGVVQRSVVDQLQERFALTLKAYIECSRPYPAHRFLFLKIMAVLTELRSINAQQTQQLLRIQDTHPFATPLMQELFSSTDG

COc1c(N2CCNC(C)C2)c(F)cc2c(=O)c(C(=O)O)cn(C3CC3)c12 (stereo unspecified)
inactive: Potency (Es-2) | Potency (HeLa) | Potency (Hek293T) | Potency (JEG-3) | Potency (OV90) | Potency (PA-1) | Potency (Tov-21-G) | Potency (Tov112D) | activity, negative = cell killing [1, 5] -10.7% | activity, negative = cell killing [1, 6] -20.8% | activity, negative = cell killing [1, 7] 14.5%

CCOCC(O)COc1ccc(NC(=O)CC[S+](C)C)cc1 (stereo unspecified)
inactive: Potency (Es-2) | Potency (HeLa) | Potency (Hek293T) | Potency (JEG-3) | Potency (OV90) | Potency (PA-1) | Potency (SKOV3) | Potency (Tov-21-G) | Potency (Tov112D) | activity, negative = cell killing [1, 5] -7.04% | activity, negative = cell killing [1, 6] -30.9% | activity, negative = cell killing [1, 8] -26.7% | activity, negative = cell killing [1, 7] -28.1% | Potency (astro)

CC(=O)CC(c1ccccc1)c1c(O)c2ccccc2oc1=O (stereo unspecified)
inactive: Potency (Es-2) | Potency (HeLa) | Potency (Hek293T) | Potency (JEG-3) | Potency (OV90) | Potency (Tov-21-G) | Potency (Tov112D) | activity, negative = cell killing [1, 5] -11.1% and -14.3% | activity, negative = cell killing [1, 6] 1.21% and -22.4% | activity, negative = cell killing [1, 8] -22% | activity, negative = cell killing [1, 7] -1.82% and -1.98% | Potency (astro) | max response [2] 2.18% | outcome [3]

NNC(=O)c1ccncc1
inactive: Potency (Es-2) | Potency (HeLa) | Potency (Hek293T) | Potency (JEG-3) | Potency (OV90) | Potency (PA-1) | Potency (SKOV3) | Potency (Tov-21-G) | Potency (Tov112D) | activity, negative = cell killing [1, 5] -4.35% | activity, negative = cell killing [1, 6] -4.61% | activity, negative = cell killing [1, 7] -1.87% | Potency (astro) | max response [2] 6.47% | outcome [3]

COc1ccccc1OCC(O)COC(N)=O (stereo unspecified)
inactive: Potency (Es-2) | Potency (HeLa) | Potency (Hek293T) | Potency (JEG-3) | Potency (OV90) | Potency (PA-1) | Potency (SKOV3) | Potency (Tov-21-G) | Potency (Tov112D) | activity, negative = cell killing [1, 9] -0.35% | activity, negative = cell killing [1, 10] -3.25% | activity, negative = cell killing [1, 11] -10.3% | activity, negative = cell killing [1, 12] -18% | Potency (astro)

CC(C)(C)NC(=O)[C@H]1CC[C@H]2[C@@H]3CC[C@H]4NC(=O)C=C[C@]4(C)[C@H]3CC[C@]12C
active: Potency (SKOV3) 12600 nM
inactive: Potency (Es-2) | Potency (HeLa) | Potency (Hek293T) | Potency (JEG-3) | Potency (PA-1) | Potency (Tov-21-G) | Potency (Tov112D) | activity, negative = cell killing [1, 9] -3.62% | activity, negative = cell killing [1, 10] -10.8% | activity, negative = cell killing [1, 11] -2.64% | activity, negative = cell killing [1, 12] -15% | Potency (astro)

CCC(=O)O[C@]1(C(=O)CCl)[C@@H](C)C[C@H]2[C@@H]3CCC4=CC(=O)C=C[C@]4(C)[C@@]3(F)[C@@H](O)C[C@@]21C
inactive: Potency (Es-2) | Potency (Hek293T) | Potency (JEG-3) | Potency (OV90) | Potency (PA-1) | Potency (Tov-21-G) | Potency (Tov112D) | activity, negative = cell killing [1, 5] -2.08% | activity, negative = cell killing [1, 6] 0.817% | activity, negative = cell killing [1, 7] 10.1%

O=C(O)c1cn(C2CC2)c2cc(N3CCNCC3)c(F)cc2c1=O
inactive: Potency (Es-2) | Potency (Hek293T) | Potency (JEG-3) | Potency (OV90) | Potency (PA-1) | Potency (SKOV3) | Potency (Tov-21-G) | Potency (Tov112D) | activity, negative = cell killing [1, 9] -4.75% | activity, negative = cell killing [1, 10] -18.6% | activity, negative = cell killing [1, 11] 4.14%

Nc1nc(=S)c2[nH]cnc2[nH]1
inactive: Potency (astro)
active: Potency (Es-2) 7080 nM | Potency (HeLa) 1410 nM | Potency (JEG-3) 3160 nM | Potency (OV90) 8910 nM | Potency (PA-1) 3550 nM | Potency (Tov-21-G) 3550 nM | Potency (Tov112D) 1410 nM

COC(=O)Nc1nc2ccc(C(=O)c3ccccc3)cc2[nH]1
inactive: activity, negative = cell killing [1, 9] -22.4% | activity change, negative = inhibition ([4]; Viability, at 45.9 µM (top of the series)) -33.9%
active: Potency (Es-2) 2820 nM | Potency (HeLa) 1000 nM | Potency (OV90) 8910 nM | Potency (PA-1) 1410 nM | Potency (Tov112D) 1580 nM | Potency ([1]; tumour line A) 158 nM

Cn1nnc2c(C(N)=O)ncn2c1=O
inactive: Potency (Es-2) | Potency (Hek293T) | Potency (JEG-3) | Potency (OV90) | Potency (PA-1) | Potency (SKOV3) | Potency (Tov-21-G) | Potency (Tov112D) | activity, negative = cell killing [1, 5] -3.24% | activity, negative = cell killing [1, 6] -16.1% | activity, negative = cell killing [1, 8] -21.4% | activity, negative = cell killing [1, 7] -14.3% | Potency (astro)

CC(C)C[C@H](NC(=O)[C@H](CCc1ccccc1)NC(=O)CN1CCOCC1)C(=O)N[C@@H](Cc1ccccc1)C(=O)N[C@@H](CC(C)C)C(=O)[C@@]1(C)CO1
inactive: Potency (JEG-3)
active: Potency (Es-2) 316 nM | Potency (Hek293T) 251 nM | Potency (OV90) 251 nM | Potency (PA-1) 89.1 nM | Potency (SKOV3) 251 nM | Potency (Tov-21-G) 251 nM | Potency (Tov112D) 708 nM | Potency (astro) 708 nM | Potency ([4]; HiBiT) 88.3 nM

Source: PubChem BioAssay (NCATS)
